Source: PubChem
Only some compounds are listed: those with a hit (about 5.3% of all), similar ones and a draw of the others.
LASV entry inh = Lassa virus entry inhibition. Lassa virus pseudotype entry inhibition, cell reporter. Potency, µM (titrated, usually from 37.9 µM), inactives show at the top dose activity change, negative = inhibition, actives largely listed as inhibitors. 300,000 compounds, 1.2% hits; calls by dose curve; tested in HEK293 cells; further: nearly all actives have a fitted effect of over 50% in size
VACV Venus inh = vaccinia inhibition (Venus reporter). Vaccinia virus Venus reporter expression, fluorescence. Potency, µM (series often up to 36.5 µM), without a hit: at the highest dose activity change, negative = inhibition, hits mostly inhibitors. 330,000 compounds, 0.46% hits. AID 720580; calls by dose curve; tested in A549 cells; further: nearly all actives have a fitted effect of over 30% in size
MARV entry inh = Marburg virus entry inhibition; Marburg virus pseudotyped entry inhibition, cell reporter; Potency, µM (top dose mostly 37.8 µM), for the others: at the top dose activity change, negative = inhibition, hits mostly inhibitors; 300,000 compounds, 1.8% hits; calls by dose curve; tested in HEK293 cells
Vaccinia mCherry = vaccinia inhibition (mCherry reporter) | Vaccinia virus mCherry reporter infection, fluorescence | 310,000 compounds, 0.63% hits | Potency, µM (doses to about 36.5 µM), for inactives: at the highest dose activity change, negative = inhibition, hits mostly inhibitors; calls by dose curve; tested in A549 cells; further: nearly all actives have a fitted effect of over 35% in size
HCV inhibitor = inhibitors of hepatitis C virus infection | Huh7.5.1 HCVcc-Cre infection, luciferase reporter, 44 h | Potency, µM (top dose mostly 41.8 µM), inactives show top-dose activity change, negative = inhibition, hits mostly inhibitors | 340,000 compounds, 3.4% hits | AID 651820; active means well fitted inhibition curve with a large enough effect; inconclusive means small, poorly fitted or top-dose-only effect, or another doubt; inactive means no such curve, though single readings can be large or run the other way
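Compounds are dispensed onto cells plated 4 h earlier at 1,000 per well, with HCVcc-Cre virus (about 0.5 moi) added next. Following 44 h of culture, luminescent signal is measured for 15 sec after 15 min with substrate at room temperature.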
FMDV antiviral = blocks foot and mouth disease virus. FMDV antiviral cell-based qHTS. Potency, µM (top dose mostly 57.9 µM), without a hit: at the highest dose activity change, negative = inhibition, most hits filed as inhibitors. 410,000 compounds, 1.2% hits. AID 1159524; calls by dose curve; tested in HEK293T cells; further: read-out not given here; nearly all actives have a fitted effect of over 45% in size
Numbers without * were called inactive; i = inactive; ? = inconclusive; . = no result given; [ ] = dose if it differs, or a comment. On the % scale 0 is the no-effect control and ±100 the full control effect; potency means the concentration at half of the fitted maximal effect.

SMILES | LASV entry inh | VACV Venus inh | MARV entry inh | Vaccinia mCherry | HCV inhibitor | FMDV antiviral
Fc1ccc(Nc2nc(SCc3cccc(Cl)c3)nc3ccccc23)cc1 | 21%[46.1 µM] | -21% | . | -17% | . | -26%
CCOC(=O)N/N=C1/C[C@@H](O)[C@@H](O)[C@@H]2[C@@H]3C(=O)N(C[C@@H]4CCCO4)C(=O)[C@H]3CC[C@@H]12 | . | . | 6%[14.2 µM] | . | . | .
O=C(NCc1ccccc1)c1ccc(-c2ccc(F)cc2)o1 | 6.5µM* | . | -3% | . | ? | 24%
CCOc1ccc(-c2nc(-c3cccnc3)no2)cc1 | 10µM* | -6% | 5.6µM* | -13% | -8% | -12%
CCn1c(=O)cc(C(=O)OC)sc1=Nc1ccc(F)c(F)c1 | . | -9% | . | ? | 13µM* | 32µM*
COc1ccc(CNC(=O)C[C@H]2C[C@H](C(=O)N3CCOCC3)[C@@]3(C)c4[nH]c5ccc(Cl)cc5c4CCN3C2=O)cc1OC | . | ? | . | -14% | ? | -19%
Cc1ccc2nc(CN3CCN(S(=O)(=O)c4ccc(F)cc4)CC3)oc2c1 | -19%[46.1 µM] | 5% | . | -8% | . | 0%
c1cc2c(cc1-c1cnc3n1CCC3)OCCO2 | 17% | ? | 17% | ? | 10µM* | .
Cc1noc(C)c1S(=O)(=O)Nc1ccc(C(=O)Nc2ccc(OC(F)(F)F)cc2)cc1 | . | . | -1% | . | 14µM* | -20%
CC1(C)Oc2c(ccc(O)c2CN2CCOCC2)C2=C1CCCC2 | -22% | -18% | -2% | -16% | -15% | -18%
COc1ccc(C2NCCc3c2[nH]c2ccccc32)cc1CN1CCc2cc(OC)c(OC)cc2C1C (centres undefined) | . | -12% | . | ? | 11µM* | -15%
Fc1cccc(Nc2nc(-c3ccncc3)nc3ccccc23)c1 | -10% | . | ? | . | ? | 25µM*
C=C1CCC[C@]2(C)C[C@H]3OC(=O)C(CNCCN(CC)CC)[C@H]3CC12 (some centres undefined) | ? | 3.2µM* | ? | 4µM* | ? | -14%
Cc1ccc(S(=O)(=O)c2nnn3c2nc(N(C)Cc2ccccc2)c2cc(Cl)ccc23)cc1C | . | -1% | -2%[46.1 µM] | -9% | . | 34%
COc1ccc(NC(=O)CSCC(=O)Nc2ccccc2C(=O)N2CCCCC2)cc1 | 4% | -7% | 3% | -11% | 10% | -4%
COc1cc(OC)cc(-c2nnc(NC(=O)CCS(=O)(=O)c3ccc(C)cc3)o2)c1 | ? | ? | -12%[46.1 µM] | 7.9µM* | -1% | -15%
COc1ccc(-c2oc3ncn4nc(COc5ccc(Cl)cc5)nc4c3c2-c2ccc(OC)cc2)cc1 | 0%[46.1 µM] | 9% | . | -3% | . | -12%
CCOC(=O)c1c(C)oc2c1c1c(c3ccccc32)OCN(Cc2cccnc2)C1 | ? | -1% | 7% | -20% | 6.3µM* | -10%
COc1cc(NC(=O)C2CC(c3cccc(OC)c3OC)=NO2)cc(OC)c1OC (centres undefined) | ? | . | ? | . | 1.1µM* | ?
O=C(c1cnn(-c2nccc(-c3ccccc3C(F)(F)F)n2)c1C1CC1)N1CCN(CCO)CC1 | . | 3% | . | -8% | . | -7%
CN(c1ccccc1)S(=O)(=O)c1cccc(NC(=O)c2ccncc2)c1 | . | . | . | . | 10µM* | ?
Cc1nnsc1C(=O)NC1CCCc2c1cnn2-c1ccccc1F (centres undefined) | 0.5µM* | -15% | ? | -3% | ? | ?
CCN(CC)c1ccc(C2Nc3cccc4cccc(c34)N2)c(O)c1 | -2% | . | ? | . | 11µM* | 33%
CC1(C)C(C=C(Cl)Cl)C1C(=O)Nc1ccc([N+](=O)[O-])cc1 (centres undefined) | ? | 18µM* | ? | ? | ? | ?
O=C(COc1ccccc1C(=O)Nc1ccccc1)NC1CCCCC1 | . | -16% | . | i | . | .
SMILES | LASV entry inh | VACV Venus inh | MARV entry inh | Vaccinia mCherry | HCV inhibitor | FMDV antiviral
CC[C@H](C)C(C(=O)N1CCN(C(=O)OC(C)(C)C)CC1)n1cc(C(CC(C)C)NC(=O)OC(C)(C)C)nn1 (some centres undefined) | . | -3% | . | 5% | 11% | -29%
Cc1cccn2c(CNCC3(c4ccccc4)CCCC3)c(C(=O)N3CCOCC3)nc12 | ? | -19% | 8.9µM* | -28% | -30% | -24%
Fc1ccc(-c2cc(C(F)(F)F)nc(NCC3CCCO3)n2)cc1 (centres undefined) | -7% | -24% | 5% | . | 10µM* | ?
CCOC(=O)c1nnn(-c2nonc2-n2cccc2)c1CCl | -17% | -2% | -8% | . | -4% | 14µM*
CC1CCN(S(=O)(=O)c2cccc(C(=O)NCC3CCCO3)c2)CC1 (centres undefined) | 6.3µM* | -14% | 29%[46.1 µM] | -15% | 11% | 2%
Cc1oc(-c2ccc(F)cc2)nc1CN1CCCC(C(=O)N2CCOCC2)C1 (centres undefined) | 8%[46.1 µM] | -9% | -4%[46.1 µM] | i | -11% | -10%
CN(C)S(=O)(=O)c1cccc(C(=O)Nc2ccc(C(=O)Nc3cccc(S(N)(=O)=O)c3)cc2)c1 | 5%[46.1 µM] | -3% | 0%[46.1 µM] | i | -10% | -2%
CC(C)Cc1cc(C(=O)NCC2Cc3cc(F)cc(-c4ccccn4)c3O2)no1 (centres undefined) | . | 0% | . | -5% | . | 6%
COc1cccc(-c2cc(=O)c3ccccc3o2)c1N | ? | -13%[60.7 µM] | ? | -7%[60.7 µM] | . | 22%[97.4 µM]
NC1C(N)C(N)C1N (centres undefined) | . | -12% | . | -6% | . | .
COc1ccc([C@H]2/C(=C(\O)c3cnn(-c4ccccc4)c3C)C(=O)C(=O)N2CCN(C)C)cc1OC | . | . | 3%[46.1 µM] | . | . | .
O=C(Cc1csc(Nc2nc(=S)[nH]c3ccccc23)n1)N1CCN(c2cccc(Cl)c2)CC1 | . | -7% | ? | i | 11µM* | -22%
CN1c2ccccc2C(C)(C)C12CC(c1cccc(S(=O)(=O)N3CCCC3)c1)=NO2 (centres undefined) | 0.52µM* | 2% | 0.46µM* | i | ? | -24%
COc1ccc2ncn(-c3cc(OC(C)c4ccccc4Cl)c(C(N)=O)s3)c2c1 (centres undefined) | 0.1µM* | . | . | . | . | .
Cc1cc(C)cc(N=c2c([N+](=O)[O-])nn(-c3ccc4c(c3)OCCO4)n2O)c1 | ? | -20% | ? | ? | ? | -22%
COc1cccc(C2=NOC(C(=O)Nc3cccnc3Cl)C2)c1OC (centres undefined) | -2%[46.1 µM] | -8% | -3%[46.1 µM] | -4% | 3% | -7%
CC(Nc1cc(C)cc(C)c1)=[N+](C)CCNS(=O)(=O)c1ccc(Cl)cc1 | -12%[46.1 µM] | -12% | 10µM* | ? | 1% | -23%
CC(C)=CCC/C(C)=C/CO/N=C1/C[C@@H](O)[C@@H](O)[C@@H]2[C@@H]3C(=O)N(Cc4ccccc4)C(=O)[C@H]3CC[C@H]12 | . | . | 3%[14.2 µM] | . | . | .
COc1cc(/C=C/C(=O)OCC(=O)N2CCC(C)CC2)ccc1O | 12% | -8% | 12% | -4% | -6% | -4%
CCc1ccc(NC(=O)c2ccc3[nH]c(C)c(C)c3c2)cc1 | -1%[46.1 µM] | 0% | . | -20% | . | -21%
CCc1ccc(-c2nc(CN3CCCC(C(=O)NCCc4ccc(OC)c(OC)c4)C3)c(C)o2)cc1 (centres undefined) | ? | . | ? | . | 8.9µM* | 22µM*
